Results on nine compounds are retold here after PubChem BioAssay (NCATS).

Values joined by “and” are separate entries in the source; they are usually repeats but may differ in a detail not shown here. Identical values can stand only once. Records with an inconclusive call do not appear. Where a structure was tested more than once in an assay, its records may differ in their call. Active and inactive are the calls of the source. Unless noted, calls come from the whole dose curve; as a rule, active = well fitted curve in the direction sought with a large enough effect; inconclusive = small, poorly fitted or top-dose-only effect, or another doubt; inactive = no such curve, though single readings can be large; an effect the other way counts as inactive or inconclusive.

The nature of assay [1]: High-throughput drug toxicity screening in the BPDCN cell line Gen2.2 (AID 1224824; call rule not given here;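 note: cells exposed to compounds for 48 h before reading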). To be noted: Gen2.2 BPDCN cells; at 45.8 µM (top of the series) unless noted. The essentials:
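CellTiter-Glo luminescence after 48 h compound exposure of Gen2.2 cells; percent activity set with DMSO as 100% and bortezomib (9.2 uM final) as 0%. Cells seeded at 500 per well, RPMI + 10% FBS, 37 °C.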

Assay [2] in a line: High-throughput drug toxicity screening in the BPDCN cell line Cal-1 (AID 1224825; call rule not given here). As to conditions: Cal-1 BPDCN cell viability, qHTS; at 45.8 µM (top of the series) unless noted. An outline of the steps:
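Cal-1 cells, 500 per well in phenol-red-free RPMI with 10% FBS, exposed to compounds for 48 hours at 37C, 5% CO2. Viability read by CellTiter-Glo luminescence; percent activity normalized to DMSO (100%) and 9.2 uM bortezomib final (0%).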
(In qHTS, concentration-response curves come from the screen itself.)

The nature of assay [3]: qHTS assay for measurement of the activity of small molecule inhibitors on Zika virus induced Caspase-3 activity in human iPSC derived neural progenitor cells (hNPCs) (AID 1224857). Note: nearly all actives have a fitted effect of over 65% in size. Note: potency is the fitted concentration of half-maximal effect. The essentials: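 Human iPSC-derived neural progenitor cells pretreated 1 hr with compounds, then infected with Zika virus (2 FFU/cell) for 6 hours at 37 C. Caspase-3/7 measured by Caspase-Glo luminescence; % inhibition calculated from induction scaled to uninfected (0%) and infected (100%) wells.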

A short description of assay [4]: qHTS assay for measurement of the activity of small molecule inhibitors on Zika virus induced Caspase-3 activity in human astrocytoma cells (AID 1224859). Note: potency is the fitted concentration of half-maximal effect. An outline of the steps: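 SNB-19 astrocytoma cells, 250/well, pretreated 1 h with compounds, then Zika virus at 2 FFU/cell for 6 h at 37 C; Caspase-Glo 3/7 luminescence after 30 min; percent inhibition normalised to uninfected and infected controls.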

A short description of assay [5]: qHTS Screen of the MIPE 4.0 Collection Against Ewings Sarcoma (TC71) (AID 1259253). Note: nearly all actives have a fitted effect of over 40% in size. Note: potency is the fitted concentration of half-maximal effect. An outline of the steps:
(§1)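 Dose series incubated 48 h with cells in RPMI plus 5% FBS, glutamine and penicillin/streptomycin; cell viability then quantified via CellTiter-Glo.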

Assay [6] can be described thus: qHTS Screen of the MIPE 4.0 Collection Against Ewings Sarcoma (EW8) (AID 1259255).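 For viability: 100% = DMSO-treated cells and 0% = medium-only wells without cells.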 Note: nearly all actives have a fitted effect of over 35% in size. Note: potency is the fitted concentration of half-maximal effect. The essentials:
as §1

A short description of assay [7]: qHTS Screen of the MIPE 4.0 Collection Against Ewings Sarcoma (TC32) (AID 1259256). Note: nearly all actives have a fitted effect of over 45% in size. Note: potency is the fitted concentration of half-maximal effect. The essentials:
as §1

Assay [8] in a line: qHTS assay to identify small molecule inhibitors of chordoma cells - UCH-2 (AID 1259356). Note: % is set by controls: 0 for no effect and ±100 for the full control effect.
The nature of assay [9]: qHTS profiling of the MIPE4 collection as inhibitors of Plasmodium falciparum (DD2) proliferation (AID 743345; call rule not given here). As to conditions: P. falciparum Dd2 in erythrocytes, SYBR Green DNA, 72 h; at 28.5 µM (top of the series) unless noted. An outline of the steps:
(§2)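 Erythrocytes infected with P. falciparum (0.3% parasitemia, 2.5% hematocrit) incubated with compounds 72 h at 37 C, 5% CO2. Lysis with saponin/Triton buffer containing SYBR Green I, overnight at room temperature in the dark; DNA fluorescence (485/535 nm) normalised to 0.29 uM artemisinin and DMSO.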

The nature of assay [10]: qHTS profiling of the MIPE4 collection as inhibitors of Plasmodium falciparum (DD2) proliferation (Rep 2) (AID 743346; call rule not given here). As to conditions: P. falciparum Dd2 in erythrocytes, SYBR Green DNA, 72 h; at 28.5 µM (top of the series) unless noted. An outline of the steps:
as §2

Assay [11] can be described thus: qHTS profiling of the MIPE4 collection as inhibitors of Plasmodium falciparum (HB3) proliferation (AID 743347; call rule not given here;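 note: plate controls were DMSO vehicle wells for no effect and artemisinin wells for full effect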). As to conditions: P. falciparum HB3 in erythrocytes, SYBR Green DNA, 72 h; at 28.5 µM (top of the series) unless noted. The essentials: as §2
The nature of assay [12]: qHTS assay to identify small molecule inhibitors of chordoma cells - UCH-1 (AID 1259355). Note: nearly all actives have a fitted effect of over 55% in size. Note: potency is the fitted concentration of half-maximal effect. The essentials: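 Cells (800/well) were seeded and left overnight at 37 C, 5% CO2, then treated with drugs at 15 concentrations plus a combination mix of auranofin, camptothecin, doxorubicin, rubitecan and topotecan. Viability after 48hr was read by CellTiter-Glo luminescence.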

Regarding `CN(C)C(=O)C(CCN1CCC(O)(c2ccc(Cl)cc2)CC1)(c1ccccc1)c1ccccc1`, the cell viability, % of control (lower = more cytotoxic) in assay [1] was determined as 71%. The viability (% of control) in [2] amounted to 12.1%. The Potency entry in assay [3] and in assay [4] was “inactive” each time. Moreover, the Potency in [5] was 20.9 µM (active); in assay [6], 16.6 µM (active); in assay [7], 18.7 µM (active). The outcome in [8] was inactive.

In the case of `NCCS(=O)(=O)O`, the parasite growth remaining, % of DMSO control (lower = more inhibition) in [9] was 102%. Besides, in [10], the parasite growth, % of control (lower = inhibition) came to 90.9%. This compound also had a growth, % of control in assay [11] of 110%. For the same compound, the cell viability, % of control (lower = more cytotoxic) in assay [1] amounted to 573%. Moreover, the viability (% of control) in [2] was determined as 133%. Also, the Potency result in assay [3], in assay [4], in [5], in [6] and in assay [12] was “inactive” throughout. In addition, the call in assay [8] was inactive.

For the compound `N[C@@H](Cc1c[nH]c2ccc(O)cc12)C(=O)O`, in [9], the parasite growth remaining, % of DMSO control (lower = more inhibition) stood at 101%. The parasite growth, % of control (lower = inhibition) in [10] worked out at 132%. Moreover, the growth, % of control in assay [11] was found to be 99.6%. Moreover, the cell viability, % of control (lower = more cytotoxic) in assay [1] is 126%. In addition, the viability (% of control) in assay [2] worked out at 35.8%. The Potency entry in assay [3], in assay [4], in assay [5], in assay [6] and in assay [12] was “inactive” in each case. In addition, the compound was called inactive in assay [8].

As for `O=C1c2c(O)ccc(O)c2C(=O)c2c(NCCNCCO)ccc(NCCNCCO)c21`, the parasite growth remaining, % of DMSO control (lower = more inhibition) in [9] turned out to be 1.83%. Further, in [10], the parasite growth, % of control (lower = inhibition) turned out to be 5.92%. In addition, in assay [11], the growth, % of control was determined as 0.795%. Further, the cell viability, % of control (lower = more cytotoxic) in assay [1] is 6.11%. In assay [2], the viability (% of control) was determined as 2.98%. For the same compound, the Potency result in [3], in [4] and in assay [7] was “inactive” in each case. The Potency is 0.0935 µM (active) in [5] and 0.059 µM (active) in assay [6].

As to `C[C@@H]1CC(=O)NN=C1c1ccc(NN=C(C#N)C#N)cc1`, the parasite growth remaining, % of DMSO control (lower = more inhibition) in assay [9] amounted to 6.4%. Further, the growth, % of control in [11] worked out at 9.14%. The cell viability, % of control (lower = more cytotoxic) in assay [1] was determined as 7.71%. The viability (% of control) in [2] is 5.81%. Further, the Potency result in assay [3], in [4] and in assay [12] was “inactive” each time. Also, the Potency in [5] was 29.6 µM (active); in assay [6] it was 20.9 µM (active); in assay [7] it was 20.9 µM (active). For the same compound, the call in assay [8] was inactive.

Take `O=C(Nc1ccc([N+](=O)[O-])cc1Cl)c1cc(Cl)ccc1O`: the parasite growth remaining, % of DMSO control (lower = more inhibition) in assay [9] was 6.45%. This compound had a growth, % of control in [11] of 3.45%. Also, in assay [1], the cell viability, % of control (lower = more cytotoxic) was 10.1%. For the same compound, in [2], the viability (% of control) amounted to 20.3%. The Potency entry in [3] is “inactive and 1.05 µM (active)”; in assay [4], 2.82 µM (active) and 1.18 µM (active) and 1 µM (active); in assay [5], 1.32 µM (active); in [6] it was 16.6 µM (active); in assay [7], 1.32 µM (active); in [12], 3.98 µM (active).

As for `O=C1Cc2cc(CCN3CCN(c4nsc5ccccc45)CC3)c(Cl)cc2N1`, the parasite growth remaining, % of DMSO control (lower = more inhibition) in assay [9] is 21.2%. For the same compound, the parasite growth, % of control (lower = inhibition) in assay [10] came out at 20.5%. This compound showed a growth, % of control in assay [11] of 9.47%. For the same compound, in [1], the cell viability, % of control (lower = more cytotoxic) worked out at 199%. Moreover, the viability (% of control) in assay [2] stood at 94.5%. Also, the Potency entry in [3], in [4] and in assay [12] was “inactive” throughout. Besides, the Potency in assay [5], in assay [6] and in [7] was 23.5 µM (active) throughout. The outcome in assay [8] was inactive.

With `CN(Cc1cnc2nc(N)nc(N)c2n1)c1ccc(C(=O)N[C@@H](CCC(=O)O)C(=O)O)cc1`, the parasite growth remaining, % of DMSO control (lower = more inhibition) in assay [9] was 7.1%. In addition, in [10], the parasite growth, % of control (lower = inhibition) was 8.39%. In assay [11], this compound displayed a growth, % of control of 19.5%. For the same compound, in [1], the cell viability, % of control (lower = more cytotoxic) stood at 70%. Also, in assay [2], the viability (% of control) was 9.1%. Besides, the Potency result in assay [3] and in [4] was “inactive” throughout. The results for the Potency in [5], in assay [6] and in assay [7] were 0.0148 µM (active), 0.0264 µM (active) and 0.0372 µM (active), respectively. Besides, the compound was classed as inactive in assay [8].

For `CS(=O)(=O)Nc1ccc([N+](=O)[O-])cc1Oc1ccccc1`, the parasite growth remaining, % of DMSO control (lower = more inhibition) in assay [9] worked out at 94.3%. For the same compound, the growth, % of control in assay [11] worked out at 92.7%. Also, the cell viability, % of control (lower = more cytotoxic) in assay [1] came to 111%. In addition, the viability (% of control) in assay [2] amounted to 17%. Also, the Potency entry in [3], in assay [4] and in assay [12] was “inactive” each time. In addition, the Potency in [5] was 16.6 µM (active); in [6], 16.6 µM (active); in assay [7], 14.8 µM (active). Besides, the compound was called inactive in assay [8].
